The values below come from PubChem BioAssay AID2012 (Sanford-Burnham Center for Chemical Genomics, 2009).

The target of the test is Eukaryotic translation initiation factor 4H (Homo sapiens) (UniProt Q15056). Put plainly: eIF4H binding inhibition – biochemical, uHTS, fluorescence polarization, translation initiation inhibitor project, primary screen (AID 2012).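 Also: calls also rest on retests at 20 µM and on dose response follow-up.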 To be noted: eIF4H fluorescence polarization binding assay, stronger effect = higher value.

Out of some 290,000 compounds screened, about 2,700 (0.93%) were called active. No rule for the calls is given here. The full list was thinned out, with actives kept by preference.

`CC(C(=O)Nc1ccc(O)c(C(=O)O)c1)N1C(=O)/C(=C/c2cccs2)SC1=S` (configuration not stated): the inhibition (at 35 µM) was -4.3% (inactive).

Consider `CCCc1ccc(OCCNC(=O)c2ccccc2Br)cc1`, for which, where the note is “at 35 µM”, the inhibition is 8.8% (inactive).

For `O=C(/C=C/Sc1ncn[nH]1)c1ccc(Cl)cc1`, the inhibition was 60.7% (active) (at 35 µM) and 65.7% (confirmation average, at 20 µM).

Turning to `NS(=O)(=O)c1ccc(NC(=O)COC(=O)c2ccc(Cl)nc2)cc1`, the inhibition (at 35 µM) is 7.6% (inactive).

For `COc1ccc(N(CC(=O)Nc2cc(OC)ccc2OC)S(=O)(=O)c2c(C)noc2C)cc1`, the inhibition (at 35 µM) was -10.2% (inactive).

Take `COc1ccc(CCN(C)C(=O)C23CC4CC(CC(Cl)(C4)C2)C3)cc1OC`: the inhibition (at 35 µM) was -16.6% (inactive).

Regarding `Cc1cc(=O)n2[nH]c(-c3cccc(Cl)c3)cc2n1`, the inhibition (at 35 µM) was -7.1% (inactive).

Take `Cc1ccc(-n2ncc3c2CC(C)(C)CC3NC(=O)Cc2c(C)noc2C)cc1` (configuration not stated): the inhibition (at 35 µM) was 5.3% (inactive).

As to `Cn1c(-c2ccco2)nc2cc3ccccc3cc21`, where the note is “at 35 µM”, the inhibition is 4.9% (inactive).

For the compound `O=C(COC(=O)c1cccs1)NCc1cccs1`, the inhibition (at 35 µM) is -7.5% (inactive).

Regarding `O=C(COC(=O)C12CC3CC(CC(C3)C1)C2)NCc1ccco1`, the inhibition (at 35 µM) is 50.9% (active) and the inhibition (confirmation average, at 20 µM) stood at 92.2%.

As for `Cc1ccc(CN2CCN(c3ncccn3)CC2)c(C)c1`, the inhibition (at 35 µM) is 17.4% (inactive).

For `C/C(=N\NC(=O)CC(C)C)c1c(C(F)(F)F)[nH]n(-c2nc3ccccc3s2)c1=O`, the inhibition (at 35 µM) is -5.6% (inactive).

On to `Cc1cccc(NS(=O)(=O)c2ccc(C(=O)NCC(C)(C)N3CCOCC3)cc2)c1C`, for which the inhibition (at 35 µM) was -0.1% (inactive).

With `CN(C(=O)COC(=O)c1cc(-c2ccco2)nc2ccccc12)C1CCS(=O)(=O)C1` (configuration not stated), the inhibition (at 35 µM) was 87.9% (active).

With `CC(C)CC(O)C1CCN(C(=O)CCc2nnc(-c3ccc4c(c3)OCO4)o2)CC1` (configuration not stated), the inhibition (at 35 µM) is 11.1% (inactive).

As to `Cc1ccc(N2C(=O)C3C4C=CC(CC4)C3C2=O)cc1Br` (configuration not stated), the inhibition (at 35 µM) was -2.9% (inactive).

With `COc1ccc(OCc2cc(C(=O)NCC3(C)COC3)no2)c(Cl)c1`, where the note is “at 35 µM”, the inhibition is -2.3% (inactive).

For `COc1ccc(CN2CC(C(=O)NCCc3ccc(Cl)cc3)CC2=O)cc1` (configuration not stated), the inhibition (at 35 µM) was -12.2% (inactive).

As for `CCOc1ncccc1C(=O)NCCc1ccc(OC)cc1`, the inhibition (at 35 µM) was -1.9% (inactive).

With `Cn1c(=O)c2ccccc2n(CC(=O)Nc2ccc3c(c2)OCCO3)c1=O`, the inhibition (at 35 µM) was -5.6% (inactive).

Turning to `CCN(CC)C(=O)C(=O)Nc1cccc(Br)c1`, the inhibition (at 35 µM) is -3% (inactive).

With `CCN(CC)S(=O)(=O)c1ccc(N2CC(C(=O)NCc3cccnc3)CC2=O)cc1` (configuration not stated), the inhibition (at 35 µM) was -0.4% (inactive).

On to `CC(Oc1cc2oc(=O)c3c(c2cc1Cl)CCCC3)C(=O)NCc1ccncc1` (configuration not stated), for which, for the setting “at 35 µM”, the inhibition is -3.9% (inactive).

As for `C=CCNC(=O)/C=C/c1ccc(C(C)C)cc1`, the inhibition (at 35 µM) was 3.9% (inactive).

In the case of `CC(=O)c1cnc(SCC(=O)O)nc1C`, the inhibition by setting is: (at 35 µM) -2.4% (active); (confirmation average, at 20 µM) 82.3%.

With `O=C(/C=C/c1ccc2c(c1)OCO2)NCc1cn2cc(Cl)ccc2n1`, the inhibition is -3.3% (active) (at 35 µM) and 76.4% (confirmation average, at 20 µM).

With `CCc1ccccc1NC(=O)CN(C)C(=O)COc1ccc(C)nc1[N+](=O)[O-]`, under “at 35 µM”, the inhibition was 1.9% (inactive).

Consider `Cc1ccc(NC(=O)/C(=C\c2ccccc2)NC(=O)c2ccco2)cc1`, for which the inhibition (at 35 µM) was 3.5% (inactive).

As to `CC(C)c1ccc(OCC(O)CN2CCN(c3ccccn3)CC2)cc1` (configuration not stated), the inhibition (at 35 µM) is -9.3% (inactive).

In the case of `CCCC(=O)N1CCc2[nH]c3ccccc3c2C1`, the inhibition (at 35 µM) was -0.2% (inactive).

In the case of `O=C(CCc1ccccc1)Nc1ccnn1C1CCN(Cc2ccc(OCCO)cc2)CC1`, the inhibition (at 35 µM) is 5.2% (inactive).

With `O=C(CSc1ccc(-c2ccc(Br)cc2)nn1)NCC1CCCO1` (configuration not stated), for the setting “at 35 µM”, the inhibition was 3.3% (inactive).

On to `O=C(CC1CCCCC1)NCc1ccco1`, for which the inhibition (at 35 µM) is -6.2% (inactive).

Take `CCOCCCN(C(=O)Cn1nnc(-c2ccc(OC)c(OC)c2)n1)C(CC)C(=O)NC1CCCC1` (configuration not stated): the inhibition is -12.4% (active) (at 35 µM) and 91% (confirmation average, at 20 µM).

In the case of `Cc1ccc(CS(=O)(=O)CCC(=O)NCc2ccc(F)cc2)cc1`, the inhibition (at 35 µM) is -4.5% (inactive).

For `Oc1c(Cl)cc(Cl)c(Cl)c1Cc1c(O)c(Cl)cc(Cl)c1Cl`, the inhibition reads like this: (at 35 µM) 51% (active); (confirmation average, at 20 µM) 96.3%.

In the case of `COC(=O)Cc1ccc(NC(=S)NCc2ccc(Cl)cc2)cc1`, the inhibition (at 35 µM) is 2% (inactive).

As to `CC(=O)Nc1ccc(N2C(=O)C3C4C=CC(CC4)C3C2=O)cc1` (configuration not stated), the inhibition (at 35 µM) is -5.9% (inactive).

Turning to `Cc1ccc(NC(=O)CCC(=O)c2ccc(Br)cc2)cc1`, the inhibition (at 35 µM) is -5% (inactive).

Turning to `COc1ccc(-c2csc(Cc3nc(O)cs3)n2)cc1`, the inhibition is 20.3% (active) (at 35 µM) and 82.6% (confirmation average, at 20 µM).

Regarding `O=C(COC(=O)c1cnc(Cl)c(Cl)c1)NCc1ccco1`, the inhibition (at 35 µM) is -1.2% (inactive).

`COC(=O)[C@H](Cc1ccccc1)NC(=O)Nc1ccc(OC)cc1`: the inhibition (at 35 µM) is 2.4% (inactive).

In the case of `O=C(NCCN1CCOCC1)c1ccc(/C=C2\Sc3ccccc3N(Cc3ccc(F)cc3)C2=O)cc1`, the inhibition (at 35 µM) is -7.3% (inactive).

With `Cc1ccc(CCC(=O)Nc2ncc(Cc3cc(Cl)ccc3Cl)s2)o1`, the inhibition (at 35 µM) is 1.5% (inactive).
